Hit rate of the full screen: of about 50,000 compounds, about 800 (1.6%) showed an effect of 50% or more. The list comes from a sample in which strong results are over-represented; it also holds similar structures and randomly drawn compounds.

For this assay, the target named is Bcl-2-like protein 10 (Homo sapiens) (UniProt Q9HD36). Nature of the assay: Phenotype converters, Bcl-B/TR3 peptide binding displacement, primary biochemical FP (AID 1240).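 Also: 0% = Bcl-B with tracer peptide and DMSO and 100% = tracer peptide lacking Bcl-B.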 As to conditions: GST-Bcl-B / FITC-TR3 peptide fluorescence polarization; stronger effect = higher value; compound at 3.75 mg/L.
Bcl-2-like protein 10 (Homo sapiens), sequence (Q9HD36 whole entry, looked up): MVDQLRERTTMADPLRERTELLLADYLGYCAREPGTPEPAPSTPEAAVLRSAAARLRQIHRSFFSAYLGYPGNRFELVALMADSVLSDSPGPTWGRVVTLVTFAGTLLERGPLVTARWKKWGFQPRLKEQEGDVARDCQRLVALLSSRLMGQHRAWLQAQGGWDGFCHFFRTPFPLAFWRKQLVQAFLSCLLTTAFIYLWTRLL
`COc1cccc2c1NC(c1ccccc1Br)C1CC=CC21` (centres undefined): the displacement amounted to -4.2%. Then `Cc1cc(N[C@@H]2O[C@@H](C)[C@H](O)[C@@H](O)[C@H]2O)c([N+](=O)[O-])cc1C`, with 6.5%; and `CCCC1=NN2C(=N)/C(=C/c3ccc(-c4ccccc4C(=O)OC)o3)C(=O)N=C2S1`, with -37%; and `COc1ccc(N2C(=O)NC(=O)/C(=C/c3cccc(OCc4ccccc4F)c3)C2=O)cc1`, with 0.1%. Then `CCc1ccc(/C=C2/C(=O)NC(=O)N2C(C)=O)cc1`, with 13.8%; and `CC(=O)c1ccc(N2CCN(C(=O)c3cccs3)CC2)c(F)c1`, with -4.6%; and `COc1ccc(/C=C(\C#N)c2ccc([N+](=O)[O-])cc2)c(OC)c1`, with 110%. For the molecule `O=C(Cc1ccc(Br)cc1)N1CCN(c2ccccc2)CC1`, the displacement is 9.8%.

For `O=[N+]([O-])c1cccc2c1NC(c1ccc(Cl)cc1)C1CC=CC21` (centres undefined), the displacement worked out at 7.5%. On to `O=C(CCN1C(=O)/C(=C/c2ccc(Cl)cc2)SC1=S)Nc1nccs1`, for which the displacement is 14.9%. Then `COc1ccc(/C=C/C(=O)c2cccc([N+](=O)[O-])c2)cc1`, with 14.9%. Consider `O=C1OC(c2ccccc2)=C/C1=C\c1c(Cl)cccc1Cl`, for which the displacement was determined as -5.8%.

On to `CCOc1ccc(N2C(=O)C3CC=CCC3C2=O)cc1` (centres undefined), for which the displacement was 14.7%. `CCCCOc1cc2oc(=O)c(CC)c(C)c2cc1CC`: the displacement amounted to 0.2%.

For the molecule `Cc1ccc(-n2c(C)cc(/C=C3\NC(=O)NC3=O)c2C)cc1C`, the displacement was 11.1%. Take `Cc1csc(/C(C#N)=C/c2sccc2C)n1`: the displacement was -12%. Then `Cc1ccc(C(=O)NNC(=O)c2ccc3ccccc3c2O)cc1`, with 20.5%; and `COc1cc(/C=N/N2C(=O)C3C4C=CC(CC4)C3C2=O)cc(I)c1O` (centres undefined), with 3.3%; and `C/C=C/COC(=O)C1=C(C)NC(=O)NC1c1cc(Cl)c(O)c(OC)c1` (centres undefined), with 8.4%. Turning to `CC(=O)N=c1cccc(NC(C)=O)n1O`, the displacement was 5.8%. For `CSc1ccc(/C=C(/C#N)C(=O)Nc2cccc(Br)c2)cc1` the value was 80.3%. Turning to `CC(C)c1ccc(N2C(=O)NC(=O)/C(=C/c3cn(C)c4ccccc34)C2=O)cc1`, the displacement amounted to 145%. As to `COc1ccc(Br)cc1C(=O)Nc1cccc(-c2nc3ncccc3o2)c1C`, the displacement is -3.8%. For `CN1C(=O)/C(=C\c2ccc(OCc3cccc4ccccc34)cc2)SC1=S`, the displacement was -0.8%. For `COc1ccccc1N1CCN(C(=O)COc2ccc(Cl)cc2C)CC1` the value was -4.5%; for `COc1ccc2nc(NC(=O)COc3ccc(Cl)cc3)sc2c1`, 14.5%. For `O=C1c2ccccc2C(=O)C12OC(c1ccc(Br)cc1)C1(C(=O)c3ccccc3C1=O)C2c1ccc(F)cc1` (centres undefined) the value was 2.6%; for `O=C(Nc1cccc(-c2nc3cc(Cl)ccc3o2)c1)c1ccc(Cl)cc1`, 0.2%; for `CN1CCN(Cc2c(O)ccc3cc(-c4nc5ccccc5[nH]4)c(=O)oc23)CC1`, 125%.

Turning to `COc1ccc(C2=C/C(=C\c3cccc(OC(C)=O)c3)C(=O)O2)cc1`, the displacement was found to be 25.4%.

In the case of `COc1ccc(C(=O)N2CCN(c3cccc(C)c3C)CC2)cc1OC`, the displacement worked out at 2.4%. With `O=C(/C=C/Nc1ccccc1F)c1ccc(Br)cc1`, the displacement came to 85.6%. For `O=C(N/N=C/c1cccc([N+](=O)[O-])c1)C1CC(=O)N(c2ccc(F)cc2)C1` (centres undefined), the displacement was found to be -10.4%. Turning to `COc1ccc(NC(=S)NC(=O)c2cccs2)cc1`, the displacement turned out to be -9.3%.

In the case of `Cc1cc(NC(=O)CCN2C(=O)/C(=C/c3ccc(F)cc3)SC2=S)no1`, the displacement amounted to 19%. Then `O=C(Cc1ccc(Cl)cc1)NNC(=O)C1CCCO1` (centres undefined), with 2.5%. For `CCOC(=O)c1c(-c2ccccc2)oc2cc(Br)c(OC(=O)c3ccco3)cc12` the value was 8.8%.

Regarding `O=c1oc(-c2ccccc2Cl)nc2ccc(-c3ccc4nc(-c5ccccc5Cl)oc(=O)c4c3)cc12`, the displacement was 11.6%. As for `COc1ccc(C(=O)N2CCN(Cc3ccccc3F)CC2)cc1OC`, the displacement was 56%. For `CC(=O)NC1=NC(=O)/C(=C\c2ccc(Cl)cc2)S1` the value was 133%; for `C=C(C)COc1ccc2cc(-c3nc4ccccc4s3)c(=O)oc2c1`, 66.5%. Then `CN(C)/C=C1/C=C(c2ccccc2)OC1=O`, with -11.5%; and `O=c1nc(/C=C/c2ccc(-c3ccc([N+](=O)[O-])cc3Cl)o2)cc(C(F)(F)F)[nH]1`, with 11.9%. With `O=[N+]([O-])c1cccc(S(=O)(=O)N2CCc3ccccc3C2)c1`, the displacement was found to be 0%. Then `CCOC(=O)C1=C(O)/C(=C/c2ccccc2)SC1=Nc1cccc2ccccc12`, with 14.5%; and `O=C(O)c1ccc(Cl)c(-c2ccc(C=C3C(=O)c4ccccc4C3=O)o2)c1`, with 99.1%; and `Cc1cc([N+](=O)[O-])ccc1NCc1cccc(C(F)(F)F)c1`, with 2.6%. Then `C=CCN1C(=O)/C(=C\c2ccccc2OCc2ccc(Cl)cc2)SC1=S`, with 23.3%; and `Cc1ccc(/C=C(/C#N)c2nc3ccc(C)cc3[nH]2)cc1`, with 4.5%.

As to `Cc1ccc(-c2csc(/C(C#N)=C/c3sccc3C)n2)cc1C`, the displacement was 11.7%. Then `CN(C)CCNC(=O)/C(=N\O)c1ccccn1`, with 15.9%; and `N#Cc1c(-c2ccc(Br)cc2)cc(-c2ccc3c(c2)OCO3)c(C#N)c1N`, with 4.5%. `N#CC(C#N)=Cc1ccc(-c2ccc3c(c2)COC3=O)o1`: the displacement was 109%. For `O=C(O)c1ccc(NC(=O)c2ccc(Cl)cc2)cc1` the value was -3.6%.

Source of the values: PubChem BioAssay AID1240 (Sanford-Burnham Center for Chemical Genomics, 2008).
